# Measured values as given in PubChem BioAssay (EPA / NIEHS).
# Calls of active or inactive are those of the source. The calls were made as follows: active = hit-call score of the fitted dose curve at least 0.9, where 1 is the maximum; inactive = score below 0.9.
# Read-out: not listed separately
# Experiment: BSK_LPS_PGE2: BioMAP Diversity Plus: LPS Assay for Prostaglandin E2 (PGE2) Biomarker Activity (AID 2283082);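 as to AC50: secreted prostaglandin E2 measured by ELISA in LPS-stimulated co-culture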
# Details: primary human HUVEC with PBMC; actives raise or lower the signal
# Outline: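 HUVEC plus human PBMC co-culture stimulated with LPS; secreted PGE2 quantified by ELISA 24 h after chemical dosing. Activity fitted bidirectionally against DMSO baseline; parallel SRB staining (0.1% SRB after 10% TCA fixation, 560 nm) flags overt cytotoxicity.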
# Sequence of Tumor necrosis factor (Homo sapiens) (P01375 whole entry, looked up): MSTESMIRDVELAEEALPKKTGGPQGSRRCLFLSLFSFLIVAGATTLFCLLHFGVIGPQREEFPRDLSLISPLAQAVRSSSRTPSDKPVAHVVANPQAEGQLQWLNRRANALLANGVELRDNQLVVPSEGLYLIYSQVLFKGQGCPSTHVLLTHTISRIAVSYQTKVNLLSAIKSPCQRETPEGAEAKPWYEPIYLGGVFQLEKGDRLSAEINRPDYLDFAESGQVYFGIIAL
Compound,AC50,outcome
FC(F)C(F)(F)OCC(Cn1cncn1)c1ccc(Cl)cc1Cl (stereo not drawn),2.52 µM (active),
CCc1cccc(C)c1N(C(=O)CCl)C(C)COC (stereo not drawn),,inactive
CCOP(=S)(OCC)Oc1ccc([N+](=O)[O-])cc1,20 µM (active),
CC[C@H](C)[C@H]1O[C@]2(C=C[C@@H]1C)C[C@@H]1C[C@@H](C/C=C(\C)[C@@H](O[C@H]3C[C@H](OC)[C@@H](O[C@H]4C[C@H](OC)[C@@H](NC)[C@H](C)O4)[C@H](C)O3)[C@@H](C)/C=C/C=C3\CO[C@@H]4[C@H](O)C(C)=C[C@@H](C(=O)O1)[C@]34O)O2,,inactive
COc1ccc(C(=CC(=O)N2CCOCC2)c2ccc(Cl)cc2)cc1OC,,inactive
CCOP(=S)(OCC)Oc1cc(C)nc(C(C)C)n1,,inactive
COP(=O)(OC)SCn1c(=O)oc2cc(Cl)cnc21,2.01 µM (active),
CCCOc1nn(C(=O)NS(=O)(=O)c2ccccc2C(=O)OC)c(=O)n1C,,inactive

# Read-out: Macrophage colony-stimulating factor (MCSF), CSF1 (gene 1435)
# Experiment: BSK_LPS_MCSF: BioMAP Diversity Plus: LPS Assay for Macrophage colony-stimulating factor (MCSF) Biomarker Activity (AID 2283083)
# Details: primary human HUVEC with PBMC; actives raise or lower the signal
# Outline: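 Human umbilical vein endothelial cells co-cultured with peripheral blood mononuclear cells were exposed to compound for 24 h. M-CSF levels were measured by ELISA, and bidirectional curve fitting used DMSO as the negative control and baseline.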
Compound,outcome,AC50
CCOP(=O)(SC(C)CC)N1CCSC1=O (stereo not drawn),inactive,
CC1=NNC(=O)N(/N=C/c2cccnc2)C1,inactive,
CNC(=O)Oc1cccc2c1OC(C)(C)O2,,20 µM (active)
CCCCOC(=O)[C@@H](C)Oc1ccc(Oc2ccc(C#N)cc2F)cc1,inactive,
CCC(=O)Nc1ccc(Cl)c(Cl)c1,inactive,
CSc1nc(NC(C)C)nc(NC(C)C)n1,inactive,
CCOP(=S)(OCC)Oc1ccc([N+](=O)[O-])cc1,,20 µM (active)
CCOP(=O)(OCC)Oc1cc(C)nc(C(C)C)n1,inactive,
CC(Oc1cccc(Cl)c1)C(=O)O (stereo not drawn),inactive,
CCCCOC(=O)c1ccccc1C(=O)O,inactive,
CNC(=O)ON=C(SC)C(=O)N(C)C,inactive,
CCOP(=S)(OCC)OC(Cl)C(Cl)(Cl)Cl (stereo not drawn),inactive,
CSc1nnc(C(C)(C)C)c(=O)n1N,inactive,

# Read-out: Tissue Factor, F3 (gene 2152)
# Experiment: BSK_LPS_TissueFactor: BioMAP Diversity Plus: LPS Assay for Tissue Factor Biomarker Activity (AID 2283084)
# Details: primary human HUVEC with PBMC; actives raise or lower the signal
# Outline: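 Human umbilical vein endothelial cells co-cultured with peripheral blood mononuclear cells were dosed and stimulated with LPS. Cell-surface CD142 was quantified by ELISA at 24 h. Activity was fitted bidirectionally against DMSO baseline.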
Compound,outcome,AC50
COP(=O)(NC(C)=O)SC (stereo not drawn),inactive,
CCOP(=O)(SC(C)CC)N1CCSC1=O (stereo not drawn),inactive,
Cc1ccn2nc(S(=O)(=O)Nc3c(F)cccc3F)nc2n1,inactive,
CN1COCN(Cc2cnc(Cl)s2)C1=N[N+](=O)[O-],inactive,
CC1=NNC(=O)N(/N=C/c2cccnc2)C1,inactive,
CNC(=O)Oc1cccc2c1OC(C)(C)O2,inactive,
S=C1NCCN1,inactive,
CCCSP(=O)(OCC)SCCC,inactive,
CCCCOC(=O)[C@@H](C)Oc1ccc(Oc2ccc(C#N)cc2F)cc1,inactive,
CCOC(=O)COc1cc(-c2nn(C)c(OC(F)F)c2Cl)c(F)cc1Cl,inactive,
CON=C(C(=O)OC)c1ccccc1CON=C(C)c1cccc(C(F)(F)F)c1,inactive,
FC(F)C(F)(F)OCC(Cn1cncn1)c1ccc(Cl)cc1Cl (stereo not drawn),inactive,
CCc1cccc(C)c1N(C(=O)CCl)C(C)COC (stereo not drawn),inactive,
CCC(=O)Nc1ccc(Cl)c(Cl)c1,inactive,
CSc1nc(NC(C)C)nc(NC(C)C)n1,inactive,
CCOP(=O)(NC(C)C)Oc1ccc(SC)c(C)c1 (stereo not drawn),inactive,
CCOP(=S)(OCC)Oc1ccc([N+](=O)[O-])cc1,inactive,
CCOP(=O)(OCC)Oc1cc(C)nc(C(C)C)n1,inactive,

Compound,outcome,AC50
CC[C@H](C)[C@H]1O[C@]2(C=C[C@@H]1C)C[C@@H]1C[C@@H](C/C=C(\C)[C@@H](O[C@H]3C[C@H](OC)[C@@H](O[C@H]4C[C@H](OC)[C@@H](NC)[C@H](C)O4)[C@H](C)O3)[C@@H](C)/C=C/C=C3\CO[C@@H]4[C@H](O)C(C)=C[C@@H](C(=O)O1)[C@]34O)O2,,9.74 µM (active)
COc1ccc(C(=CC(=O)N2CCOCC2)c2ccc(Cl)cc2)cc1OC,inactive,
C[N+]1(C)CCCCC1,inactive,
CCOP(=S)(OCC)Oc1cc(C)nc(C(C)C)n1,inactive,
CCCCN(CC)c1c([N+](=O)[O-])cc(C(F)(F)F)cc1[N+](=O)[O-],inactive,
CC(Oc1cccc(Cl)c1)C(=O)O (stereo not drawn),inactive,
CCCCSP(=O)(SCCCC)SCCCC,inactive,
CCCCOC(=O)c1ccccc1C(=O)O,inactive,
O=C(O)c1cc(Oc2ccc(C(F)(F)F)cc2Cl)ccc1[N+](=O)[O-],inactive,
COP(=O)(OC)SCn1c(=O)oc2cc(Cl)cnc21,inactive,
CNC(=O)ON=C(SC)C(=O)N(C)C,inactive,
CCOP(=S)(OCC)OC(Cl)C(Cl)(Cl)Cl (stereo not drawn),inactive,
CCCOc1nn(C(=O)NS(=O)(=O)c2ccccc2C(=O)OC)c(=O)n1C,inactive,
CSc1nnc(C(C)(C)C)c(=O)n1N,inactive,
CCOC(=O)CC(SP(=O)(OC)OC)C(=O)OCC (stereo not drawn),inactive,
CC(C)=CC1C(C(=O)OCN2C(=O)C3=C(CCCC3)C2=O)C1(C)C (stereo not drawn),inactive,
C#CC(C)(C)NC(=O)c1cc(Cl)cc(Cl)c1,inactive,
COP(=O)(OC)C(O)C(Cl)(Cl)Cl (stereo not drawn),inactive,

# Read-out: Tumor necrosis factor (Homo sapiens) (UniProt P01375)
# Experiment: BSK_LPS_TNFa: BioMAP Diversity Plus: LPS Assay for Tumour Necrosis Factor alpha (TNFa) Biomarker Activity (AID 2283085);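 as to AC50: TNFa protein level quantified by ELISA in the co-culture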
# Details: primary human HUVEC with PBMC; actives raise or lower the signal
# Outline: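 Human umbilical vein endothelial cells co-cultured with PBMC and stimulated with LPS. TNFa was measured by ELISA 24 h after chemical dosing, fitted bidirectionally relative to DMSO.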
Compound,outcome,AC50
COP(=O)(NC(C)=O)SC (stereo not drawn),inactive,
CCOP(=O)(SC(C)CC)N1CCSC1=O (stereo not drawn),inactive,
Cc1ccn2nc(S(=O)(=O)Nc3c(F)cccc3F)nc2n1,inactive,
CN1COCN(Cc2cnc(Cl)s2)C1=N[N+](=O)[O-],inactive,
CC1=NNC(=O)N(/N=C/c2cccnc2)C1,inactive,
CNC(=O)Oc1cccc2c1OC(C)(C)O2,,32.9 µM (active)
S=C1NCCN1,inactive,
CCCSP(=O)(OCC)SCCC,inactive,
CCCCOC(=O)[C@@H](C)Oc1ccc(Oc2ccc(C#N)cc2F)cc1,inactive,
CCOC(=O)COc1cc(-c2nn(C)c(OC(F)F)c2Cl)c(F)cc1Cl,inactive,
CON=C(C(=O)OC)c1ccccc1CON=C(C)c1cccc(C(F)(F)F)c1,,5.02 µM (active)
FC(F)C(F)(F)OCC(Cn1cncn1)c1ccc(Cl)cc1Cl (stereo not drawn),inactive,
CCc1cccc(C)c1N(C(=O)CCl)C(C)COC (stereo not drawn),,13.1 µM (active)
CCC(=O)Nc1ccc(Cl)c(Cl)c1,inactive,
CSc1nc(NC(C)C)nc(NC(C)C)n1,,4.47 µM (active)
CCOP(=O)(NC(C)C)Oc1ccc(SC)c(C)c1 (stereo not drawn),inactive,
CCOP(=S)(OCC)Oc1ccc([N+](=O)[O-])cc1,inactive,
CCOP(=O)(OCC)Oc1cc(C)nc(C(C)C)n1,inactive,

Compound,outcome,AC50
CC[C@H](C)[C@H]1O[C@]2(C=C[C@@H]1C)C[C@@H]1C[C@@H](C/C=C(\C)[C@@H](O[C@H]3C[C@H](OC)[C@@H](O[C@H]4C[C@H](OC)[C@@H](NC)[C@H](C)O4)[C@H](C)O3)[C@@H](C)/C=C/C=C3\CO[C@@H]4[C@H](O)C(C)=C[C@@H](C(=O)O1)[C@]34O)O2,,4.56 µM (active)
COc1ccc(C(=CC(=O)N2CCOCC2)c2ccc(Cl)cc2)cc1OC,,1.4 µM (active)
C[N+]1(C)CCCCC1,inactive,
CCOP(=S)(OCC)Oc1cc(C)nc(C(C)C)n1,,20 µM (active)
CCCCN(CC)c1c([N+](=O)[O-])cc(C(F)(F)F)cc1[N+](=O)[O-],inactive,
CC(Oc1cccc(Cl)c1)C(=O)O (stereo not drawn),inactive,
CCCCSP(=O)(SCCCC)SCCCC,,32.5 µM (active)
CCCCOC(=O)c1ccccc1C(=O)O,inactive,
O=C(O)c1cc(Oc2ccc(C(F)(F)F)cc2Cl)ccc1[N+](=O)[O-],inactive,
COP(=O)(OC)SCn1c(=O)oc2cc(Cl)cnc21,,0.148 µM (active)
CNC(=O)ON=C(SC)C(=O)N(C)C,inactive,
CCOP(=S)(OCC)OC(Cl)C(Cl)(Cl)Cl (stereo not drawn),,32.8 µM (active)
CCCOc1nn(C(=O)NS(=O)(=O)c2ccccc2C(=O)OC)c(=O)n1C,inactive,
CSc1nnc(C(C)(C)C)c(=O)n1N,inactive,
CCOC(=O)CC(SP(=O)(OC)OC)C(=O)OCC (stereo not drawn),inactive,
CC(C)=CC1C(C(=O)OCN2C(=O)C3=C(CCCC3)C2=O)C1(C)C (stereo not drawn),,31.7 µM (active)
C#CC(C)(C)NC(=O)c1cc(Cl)cc(Cl)c1,inactive,
COP(=O)(OC)C(O)C(Cl)(Cl)Cl (stereo not drawn),inactive,
